Activity change data for 5 molecules are collected here from PubChem BioAssay AID540267 (National Center for Advancing Translational Sciences (NCATS), 2011).

The structures appear in SMILES notation. Hit rate of the full screen: of about 340,000 compounds, about 530 (0.16%) were called active. About 2% were inconclusive and are not listed. The entries come from a sample that favours actives as a whole. Values without a mark were called inactive. Cut-off read from the data, not from the text of the source: active = activity change below about -80%; inconclusive = between about -30% and that limit; inactive = weaker than that.
% is set by controls: 0 for no effect and ±100 for the full control effect.

The nature of the assay: Small Molecules that selectively kill Giardia lamblia: qHTS.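 Note: parasites exposed to compound for two days anaerobically before the ATP read.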 The following applies: Giardia lamblia trophozoite viability; at 7.66 µM; hits give low values. From the text: Giardia lamblia is a human pathogen afflicting impoverished nations, and the most common cause of outbreaks of diarrhea in the United States. Giardia has been classified by the CDC as a category B bioterrorism organism. The favored anti giardiasis drugs in the US are metronidazole or tinidazole, compounds that have undesirable side effects. Moreover, increasing resistance to drug regimes and recurrence are a concern. It is thus clear that alternative drug treatments are needed.
In a collaboration between the University of Maryland, College Park and the NIH Chemical Genomics Center, a bioluminescence Giardia viability assay based on the trophozoites' ATP content was developed. This assay is suitable for high throughput screening, and miniaturized the assay for compound screening in 1536-well plates. The goal of the project is to screen the Molecular Libraries Small Molecule Repository (MLSMR) for compounds that selectively kill Giardia trophozoites.
NIH Chemical Genomics Center [NCGC]
NIH Molecular Libraries Probe Centers Network [MLPCN]
Assay Submitter (PI): Osnat Herzberg, University of Maryland, College Park, MD.
1. Dispense 2 ul/well media
2. Dispense 23 nl/well compounds
3. Dispense 4 ul/well Giardia trophozoites at a concentration of 100 cells/well
4. Incubate 48 hrs at 37 deg C anaerobically
5. Dispense 4 ul/well ATPLite 1-Step Luminescence assay kit
6. Incubate 15-30 min at room temperature
7. Read luminescence signal on ViewLux plate reader
On to `CO[C@H]1[C@@H](O)[C@@H](C)O[C@H](O[C@H]2[C@H](Oc3cccc4c(O)c5c(=O)oc6ccc(C)c7c(=O)oc(c34)c5c67)O[C@H](C)[C@H](O)[C@@H]2O)[C@@H]1O`, for which the activity change was 0.803%.
As for `CN(c1ccccc1)c1ccc([N+](=O)[O-])c2nonc12`, the activity change was -83.4% (active).
For `O=P1(Oc2ccccc2)CC(O)C(O)C(COCc2ccccc2)O1` (stereo not given) the value was 11%; for `COc1cc([C@@H]2c3cc4c(cc3[C@H](OC(C)=O)[C@H]3COC(=O)[C@H]23)OCO4)cc(OC)c1OC`, -7.09%; for `CCN(CC)c1ccc([N+](=O)[O-])c2cccnc12`, -13.7%.
